Compound activity deposited in PubChem by National Center for Advancing Translational Sciences (NCATS).
Sampled rows, rich in hits. Any-hit rate of the full collection: about 5.9%.
ATXN viability = cell viability loss in ATXN counter-screen; 400,000 compounds, 0.49% hits; AID 651635; Potency, µM (top dose mostly 56.7 µM), hits mostly cytotoxic; S2 cells (HEK-293 line with an ATXN2-luciferase reporter) viability, CellTiter-Fluor protease fluorescence, 24 h; also: nearly all actives have a fitted effect of over 40% in size
ATXN2 expr inh = reduces ATXN2 reporter expression in HEK-293 cells; AID 1745845; HEK-293 ATXN2-luciferase reporter, luminescence, 24 h; Potency, µM (titrated, usually from 57 µM), without a hit: at the top dose activity change, negative = inhibition, actives largely listed as inhibitors; 360,000 compounds, 0.72% hits; also: % is scaled to controls: 0 for no effect and ±100 for the full control effect; nearly all actives have a fitted effect of over 55% in size
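qHTS (up to 57 uM final) was run with 24 h compound exposure of reporter cells at 37 °C. Each well was multiplexed: SteadyGlo luminescence measured ATXN2-luciferase expression after a fluorogenic Gly-Phe-AFC viability readout (25 uM final).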
KB-3-1 cytotox = KB-3-1 parental cell cytotoxicity; 400,000 compounds, 1.4% hits; Potency, µM (highest dose often 46.1 µM), actives largely listed as cytotoxic; AID 1347075; KB-3-1 viability, CellTiter-Glo ATP luminescence, 72 h; also: % is scaled to controls: 0 for no effect and ±100 for the full control effect; nearly all actives have a fitted effect of over 60% in size
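Parental KB-3-1 adenocarcinoma cells in phenol-red-free DMEM with 10% FBS were pin-treated with compounds at several concentrations, incubated 72 h at 37 °C, and viability read by CellTiter-Glo luminescence; concentration-effect curves were fitted after normalization.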
HepG2 tox = HepG2 cytotoxicity, counter-screen for TGF-b inhibitors | HepG2 CAGA-GFP viability, ATP luminescence, 18 h | Potency, µM (doses to about 46.1 µM), for the others: top-dose activity change, negative = cytotoxicity, actives largely listed as cytotoxic | 410,000 compounds, 0.76% hits
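HepG2 CAGA-GFP cells (1000/well, DMEM with 1% FBS) received compound, then TGF-beta at 500 pg/mL final, and were incubated 18 hours at 37 degrees C. Viability was read by CellTiter-Glo luminescence. Media-only wells were set as complete cell-killing and DMSO as no toxicity.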
TGFb inhibitor = inhibitors of TGF-b signaling | HepG2 CAGA-GFP TGF-b/SMAD3 reporter, GFP fluorescence, 18 h; TGF-beta stimulated, 500 pg/mL final | Potency, µM (top dose mostly 46.1 µM), for inactives: at the top dose activity, negative = inhibition, usual class: inhibitors | 410,000 compounds, 1.2% hits; also: % is scaled to controls: 0 for no effect and ±100 for the full control effect; nearly all actives have a fitted effect of over 65% in size
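TGF-beta reporter screen: HEPG2 CAGA-GFP, 1% FBS, 500 pg/mL TGF-beta final, 18 h; per-cell GFP summed per well; curves fitted and categorized by class.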
KB-V1 cytotox = kills drug-selected multidrug resistant KB-V1 cells | KB-V1 MDR cells viability, CellTiter-Glo, 72 h | Potency, µM (top dose mostly 46.1 µM), most hits filed as cytotoxic | 400,000 compounds, 3.4% hits | AID 1347076; also: % is scaled to controls: 0 for no effect and ±100 for the full control effect; nearly all actives have a fitted effect of over 60% in size
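qHTS viability screen in drug-selected KB-V1 MDR cells: 72 h compound treatment at 37 degrees C, ATP luminescence end point.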
Numbers without * were called inactive; i = inactive; ? = inconclusive; . = no result given. Calls follow the shape of the dose curve; as a rule, active = well fitted curve in the direction sought with a large enough effect; inconclusive = small, poorly fitted or top-dose-only effect, or another doubt; inactive = no such curve, though single readings can be large; an effect the other way counts as inactive or inconclusive. Potency is read from the fitted curve at half-maximal effect.

SMILES	ATXN viability	ATXN2 expr inh	KB-3-1 cytotox	HepG2 tox	TGFb inhibitor	KB-V1 cytotox
COc1ccc(CN(C)C(=O)c2cccc(S(=O)(=O)N3CCc4ccccc43)c2)c(OC)c1	i	-13%	18µM*	-1%	?	?
O=C(Nc1ccc2c(c1)OCCO2)C1CCN(S(=O)(=O)c2cccs2)CC1	i	10%	i	-13%	-2%	15µM*
CCN1CCN(c2ccc(NC(=O)c3cc4ccccc4cc3OC)cc2C)CC1	?	?	15µM*	-117%	?	?
O=c1c2ccccc2n2c(-c3ccc(Cl)cc3)nnc2n1CCc1ccccc1	i	6%	i	-7%	-38%	i
CC(C)(C)OC(=O)N1CCC(c2c(C(=O)NCc3ccco3)cnn2-c2ccccc2Cl)CC1	.	.	i	-7%	?	?
CCC(C)N1C(=O)c2ccccc2C1C(=O)NC1CCCCCC1 (centres undefined)	i	4%	i	-80%	-7%	18µM*
Cc1cccc(OCCSc2nc3ccccc3n2CC(=O)N2CCOCC2)c1C	?	-4%	i	-21%	2%	i
COc1ccc(-c2cc(C(=O)Oc3ccc(C#N)cc3)no2)cc1	i	12%	i	7%	31%	?
Cn1c2ccccc2c2c(C(=O)O)cn(C3CCCC3)c(=O)c21	i	-20%	i	-21%	?	i
CCOC(=O)C1=C(C)NC(=O)NC1c1cn(-c2ccccc2)nc1-c1cccs1 (centres undefined)	i	-7%	i	-22%	?	21µM*
Cc1cccc(-n2nnnc2SCC(=O)c2cc(C)n(Cc3ccco3)c2C)c1	i	-15%	i	-57%	?	18µM*
COCCNc1nc(NCc2ccccc2OC)c2sccc2n1	?	?	i	-26%	1%	?
COc1ccccc1N1CCN(c2nc3ccccc3n3cnnc23)CC1	i	10%	i	-9%	33%	?
CCCCCc1ccc(OCCOCCn2c[n+](C)c3ccccc32)c(CCCCC)c1	18µM*	.	18µM*	-113%	?	i
CN1C(=O)c2ccccc2Sc2ccc(NC(=O)NCc3ccc(Cl)cc3)cc21	.	.	?	-3%	-3%	i
Cc1cc(NC(=O)COC(=O)COc2ccc(C(=O)c3ccccc3)cc2)no1	i	1%	i	-15%	-26%	i
COc1ccc(OC)c(NC(=O)CSc2n[nH]c(-c3ccccc3Cl)n2)c1	.	.	i	-2%	-22%	?
CC(C)C[C@H](CO)Nc1nc(Nc2cccc(Cl)c2)c2ncn(C(C)C)c2n1	22µM*	?	i	-58%	?	i
Cc1onc(-c2ccccc2Cl)c1C(=O)Nc1ccc(-c2cn3cccnc3n2)cc1	i	-1%	i	-14%	-12%	?
COC(=O)c1cccc(NC2=NS(=O)(=O)c3ccccc32)c1	i	12%	i	-42%	?	?
CC(=O)c1cccc(S(=O)(=O)N2CCN(c3ccccc3F)CC2)c1	i	.	i	1%	1%	i
Cc1ccc(C)c(NC(=O)CN(Cc2ccccc2)S(=O)(=O)c2ccc3nc(C)sc3c2)c1	i	8%	i	-20%	-33%	i
COc1cc(N2C(=O)CSC23C(=O)N(Cc2ccc(C)cc2)c2ccccc23)cc(OC)c1OC (centres undefined)	i	-3%	i	-16%	0%	?
Cc1ccc(C(=O)CSc2nc(C)cc(C)c2C(N)=O)cc1	i	15%	i	8%	-7%	16µM*
CC1=C(C(N)=O)C(c2ccccc2)n2nc(-c3ccncc3)nc2N1 (centres undefined)	i	-2%	i	-4%	3%	i
SMILES	ATXN viability	ATXN2 expr inh	KB-3-1 cytotox	HepG2 tox	TGFb inhibitor	KB-V1 cytotox
CCNc1nc(C)c2cc(Br)c(=O)n(CC)c2n1	i	-2%	?	2%	31%	6.5µM*
COc1ccc(-c2cc3nc(NCCCN(C)C)n(C)c(=O)c3s2)c(C)c1	i	-24%	i	3.5µM*	?	i
COc1ccc(-c2c(C)nc3c(-c4ccsc4)cnn3c2N)cc1	?	.	i	-2%	16%	?
COCCSc1nnc(NC(=O)Cc2ccccc2OC)s1	i	0%	i	-1%	8%	18µM*
O=C(NC1CCCC1)c1cnn2c(C(F)(F)F)cc(-c3ccc4c(c3)OCO4)nc12	i	?	i	-10%	-15%	?
Cc1ccc2nc(-c3ccc(SCC(=O)O)nc3)[nH]c2c1	i	?	i	-17%	7%	i
Cc1cnc(NC(=O)C2CC(=O)N(c3ccc4c(c3)OCCO4)C2)s1 (centres undefined)	i	0%	i	-21%	?	15µM*
CCOc1ccc(NC(=O)CN2CCN(CC(=O)Nc3cccc(F)c3)CC2)cc1	i	2%	i	8%	-19%	i
S=C(Nc1ccccc1)N1CCn2cccc2C1c1cccnc1 (centres undefined)	i	-4%	i	-1%	6%	16µM*
O=C(Nc1ccc(-n2nncc2-c2ccco2)cc1)c1ccc(F)cc1	i	-1%	i	-19%	28%	16µM*
Cc1cccc(OCc2nnc(SCc3cc(=O)[nH]c4ccccc34)n2-c2ccccc2)c1	i	4%	i	-1%	0%	18µM*
CC(C)Cn1c(=O)c2sccc2n2c(CCCC(=O)NC3CCCCC3)nnc12	.	.	.	-3%	0%	.
Cc1cc(C(=O)N2CCc3ccccc32)n(-c2ccccc2)n1	?	-21%	10µM*	-54%	-11%	?
CCOc1cc(/C=C/C(=O)c2ccc3c(c2)OCCO3)ccc1OCC(=O)N(C)C	i	?	?	-30%	-28%	16µM*
CN1CCN(CCOC2Cc3ccccc3Sc3ccc(Cl)cc32)CC1 (centres undefined)	i	-16%	?	-29%	?	23µM*
FC(F)(F)c1cccc(N2CCN(C(=S)NC3CCCCC3)CC2)c1	?	?	?	-26%	?	21µM*
Cc1ccc(CNC(=O)c2c(Nc3c(C)cccc3C)sc(C(=O)c3ccccc3)c2N)cc1	.	?	?	-60%	13µM*	?
COc1ccc(/C=C(/CC(=O)NCc2ccc(Cl)cc2)c2nc3ccccc3s2)cc1	i	5%	i	-9%	-5%	10µM*
COc1cc(/C=C2/CCC/C(=C\c3cc(O)c(OC)c(Cl)c3)C2=O)cc(Cl)c1O	.	?	?	13µM*	?	8.2µM*
CCC(=O)Oc1ccc2ccccc2c1CNC(=O)c1ccccc1	i	1%	?	-5%	?	15µM*
